Bioassay records: PubChem, National Center for Advancing Translational Sciences (NCATS)
Hits are enriched below; roughly 19% of the tested compounds scored in any of these assays.
DT40 TDP1 CPT = qHTS for Inhibitors of human tyrosyl-DNA phosphodiesterase 1 (TDP1): qHTS in cells in presence of CPT; chicken DT40 Tdp1-/-;hTDP1 cells + 20 nM CPT, ATP luminescence, 48 h; Potency, µM (series often up to 46.2 µM), for the others: at the highest dose activity change, negative = growth inhibition, hits mostly inhibitors; actives 12% (n = 420,000); note: potency is the fitted concentration of half-maximal effect; nearly all actives have a fitted effect of over 55% in size
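Chicken DT40 Tdp1-/- cells complemented with human TDP1, 400 cells/well, exposed to compounds plus 20 nM camptothecin for at least 48 h at 37 C; viability read as ATP content by CellTiter-Glo luminescence.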
IL-1B inflam inh = qHTS for Inhibitors of Inflammasome Signaling: IL-1-beta AlphaLISA Primary Screen | activity change, % at 57.5 µM | AID 743279, 2014 | THP-1 LPS/ATP IL-1B secretion, AlphaLISA, 16 h; active compounds read low | actives 4.7% (n = 360,000); in the data active = activity change below about -50%; inconclusive = mostly about -30% to -49%
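Secreted IL-1B measured by AlphaLISA bead assay after 16 h compound exposure of THP-1 cells; compounds (final up to 57.5 uM) added 1 h before LPS (250 ng/mL) and ATP (1.25 mM) stimulation; lower signal means less secretion.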
HT1080NT lethal = qHTS for induction of synthetic lethality in tumor cells producing 2HG: qHTS for the HT-1080-NT fibrosarcoma cell line; actives 1.6% (n = 360,000); Potency, µM (highest dose often 46.1 µM), for inactives: top-dose activity, negative = less viability, actives largely listed as cytotoxic; HT-1080-NT fibrosarcoma viability, CellTiter-Glo ATP luminescence, 48 h;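 note: NT is the 2HG producing partner of a matched IDH1 knockdown line; potency is the fitted concentration of half-maximal effect; 0% = DMSO-treated cells and -100% = media-only wells without cells; nearly all actives have a fitted effect of over 55% in size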
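HT-1080-NT fibrosarcoma cells (2HG-overproducing), 750 cells/well in RPMI with 5% FBS, dosed after 2 h and incubated 48 h at 37C. CellTiter-Glo luminescence normalized to DMSO and no-cell wells; concentration-response curves fitted and classed.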
HT1080 IDH1KD tx = qHTS for induction of synthetic lethality in tumor cells producing 2HG: qHTS for the HT-1080-IDH1KD cell line; HT-1080 IDH1 knockdown viability, ATP luminescence, 48 h; actives 2% (n = 360,000); Potency, µM (doses to about 46.1 µM), for the others: top-dose activity, negative = toxicity, most hits filed as cytotoxic; AID 686971, 2013;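 note: potency is the fitted concentration of half-maximal effect; 0% = DMSO wells and -100% = cell-free medium wells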
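In this qHTS, HT-1080 cells depleted of IDH1 are exposed for 48 h at 37 °C to compound titrations. Toxicity is scored from CellTiter-Glo luminescence, with DMSO as full viability and medium alone as none.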
DT40 TDP1 no CPT = qHTS for Inhibitors of human tyrosyl-DNA phosphodiesterase 1 (TDP1): qHTS in cells in absence of CPT; DT40 Tdp1-/- hTDP1 cells, no CPT, ATP luminescence, 48 h; actives 15% (n = 420,000); Potency, µM (top dose mostly 46.2 µM), inactives show at the highest dose activity change, negative = growth inhibition, usual class: inhibitors; AID 686978, 2013; note: potency is the fitted concentration of half-maximal effect; nearly all actives have a fitted effect of over 55% in size
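Readout: luminescence from CellTiter-Glo after 30 min in the dark at RT. Cells: DT40 Tdp1-/- with stable hTDP1, 400/well. Exposure: compounds alone, ≥48 hr, 37 °C.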
Starred values were filed as active, the others as inactive; [ ] = another dose, or the depositor's remark. Unless noted, calls come from the whole dose curve; as a rule, active = well fitted curve in the direction sought with a large enough effect; inconclusive = small, poorly fitted or top-dose-only effect, or another doubt; inactive = no such curve, though single readings can be large; an effect the other way counts as inactive or inconclusive. Unless noted, % is set by controls: 0 for no effect and ±100 for the full control effect.

What do the screens show for `Cc1cc(/C=C(\C#N)C(=O)Nc2ccccc2)c(C)n1-c1cccnc1`?
DT40 TDP1 CPT: inconclusive; IL-1B inflam inh: -76*; HT1080NT lethal: 5%; HT1080 IDH1KD tx: 8%; DT40 TDP1 no CPT: inconclusive

What do the screens show for `COC(=O)[C@]12CCCCC=C1N(CCC1=CCCCC1)C(=O)[C@H](CC(=O)NCc1cccs1)C2`?
DT40 TDP1 CPT: inconclusive; IL-1B inflam inh: -11; HT1080NT lethal: inconclusive; HT1080 IDH1KD tx: -28%; DT40 TDP1 no CPT: 16µM*

How did CC1=NNC(=O)C1CCC(=O)N/N=C/c1ccccc1 (centres undefined) do in these assays?
DT40 TDP1 CPT: 13%; IL-1B inflam inh: -5; HT1080NT lethal: -8%; HT1080 IDH1KD tx: -2%; DT40 TDP1 no CPT: -11%

Results for COc1ccc(/C=C/C(=O)Nc2ccc(C(N)=O)cc2)cc1OC ?
DT40 TDP1 CPT: 26%; IL-1B inflam inh: 15; HT1080NT lethal: inconclusive; HT1080 IDH1KD tx: inconclusive; DT40 TDP1 no CPT: -10%

Results for COCOc1cccc(CN2CCC(C)(Oc3cccc(OC)c3)C2)c1 (centres undefined) ?
DT40 TDP1 CPT: 18µM*; IL-1B inflam inh: -24; HT1080NT lethal: -14%; HT1080 IDH1KD tx: 5%; DT40 TDP1 no CPT: inconclusive

How did CC1=NN(c2ccccc2)C(=O)C1(C)C do in these assays?
DT40 TDP1 CPT: 5%; IL-1B inflam inh: 17; HT1080NT lethal: 11%; HT1080 IDH1KD tx: 11%; DT40 TDP1 no CPT: 5%

What do the screens show for `O=C(c1ccco1)N1CCN=C1SCc1ccc(F)cc1`?
DT40 TDP1 CPT: 0%; IL-1B inflam inh: -2; HT1080NT lethal: 8%; HT1080 IDH1KD tx: 9%; DT40 TDP1 no CPT: -28%

What do the screens show for `COc1cc(C(=O)OCc2csc(CC(=O)Nc3ccccc3C)n2)ccc1OCC(C)C`?
DT40 TDP1 CPT: inconclusive; IL-1B inflam inh: 66; HT1080NT lethal: -11%; HT1080 IDH1KD tx: -15%; DT40 TDP1 no CPT: inconclusive

How did COc1ccc(S(=O)(=O)c2ccc(OC)c(OC)c2)cc1OC do in these assays?
DT40 TDP1 CPT: 6%; IL-1B inflam inh: -15; HT1080NT lethal: 0%; HT1080 IDH1KD tx: -4%[9.24 µM]; DT40 TDP1 no CPT: -3%

Results for CCCN(C(=O)C1CCCN(c2ncnc3c2nc2n3CCCCC2)C1)c1ccc(F)cc1 (centres undefined) ?
DT40 TDP1 CPT: 18µM*; IL-1B inflam inh: 46; HT1080NT lethal: 6%; HT1080 IDH1KD tx: 8%; DT40 TDP1 no CPT: 21µM*

Results for CCOC(=O)c1sc2nc(-c3ccco3)c3c(c2c1N)CC(C)(C)OC3 ?
DT40 TDP1 CPT: 21µM*; IL-1B inflam inh: -53*; HT1080NT lethal: 0%; HT1080 IDH1KD tx: -11%; DT40 TDP1 no CPT: 21µM*

How did CCC(c1nnnn1-c1ccc2c(c1)OCCO2)N1CCN(c2ncccc2C(F)(F)F)CC1 (centres undefined) do in these assays?
DT40 TDP1 CPT: inconclusive; IL-1B inflam inh: -7; HT1080NT lethal: -11%; HT1080 IDH1KD tx: inconclusive; DT40 TDP1 no CPT: 18µM*

How did CN(CCc1ccccc1)C(=O)c1ccc(NC(=O)Cc2cccc(NC(=O)C3CCN(C(=O)C4CCC4)CC3)c2)cc1 do in these assays?
DT40 TDP1 CPT: 16µM*; IL-1B inflam inh: -17; HT1080NT lethal: 0%; HT1080 IDH1KD tx: -8%; DT40 TDP1 no CPT: 21µM*

What do the screens show for `CC(N)C(=O)NC(C(=O)NC(C)C(=O)Nc1cccc2ccccc12)C(C)C` (centres undefined)?
DT40 TDP1 CPT: -17%; IL-1B inflam inh: 30; HT1080NT lethal: 0%; HT1080 IDH1KD tx: 8%; DT40 TDP1 no CPT: -5%

How did CCN(CC)CCOC(=O)c1ccc(NC(=O)c2nn(-c3ccc(C)cc3)c(=O)c3c2c2ccccc2n3C)cc1 do in these assays?
DT40 TDP1 CPT: 1.2µM*; DT40 TDP1 no CPT: 0.58µM*

How did Cc1cc(C)cc(OCCn2c(C3CC(=O)N(c4ccccc4Cl)C3)nc3ccccc32)c1 (centres undefined) do in these assays?
DT40 TDP1 CPT: inconclusive; DT40 TDP1 no CPT: 21µM*

How did CC(=O)Nc1ccc(NS(=O)(=O)c2cc(-c3n[nH]c(=O)c4ccccc34)ccc2C)cc1 do in these assays?
DT40 TDP1 CPT: 0%; IL-1B inflam inh: -9; HT1080NT lethal: -19%; HT1080 IDH1KD tx: -9%; DT40 TDP1 no CPT: -9%

What do the screens show for `CC(=O)Nc1ccc2nc(-c3cc(C)ccc3C)[nH]c2c1`?
DT40 TDP1 CPT: 3.3µM*; DT40 TDP1 no CPT: 3.3µM*

Results for O=[N+]([O-])c1cccnc1N1CCN(c2ccc(F)cc2)CC1 ?
DT40 TDP1 CPT: -19%; IL-1B inflam inh: -4; HT1080NT lethal: -1%; HT1080 IDH1KD tx: -5%; DT40 TDP1 no CPT: inconclusive

How did COc1ccccc1-n1cc(CN2CCCC(CO)(Cc3cccc(Cl)c3)C2)cn1 (centres undefined) do in these assays?
DT40 TDP1 CPT: inconclusive; IL-1B inflam inh: 0; HT1080NT lethal: 0%; HT1080 IDH1KD tx: -2%; DT40 TDP1 no CPT: 23µM*

How did Cc1c(C(=O)Nc2ccc(F)cc2)oc2ccc(S(=O)(=O)N3CC(C)CC(C)C3)cc12 (centres undefined) do in these assays?
DT40 TDP1 CPT: 18µM*; IL-1B inflam inh: 40; HT1080NT lethal: 0%; HT1080 IDH1KD tx: -11%; DT40 TDP1 no CPT: 15µM*

Results for COc1ccc2c(c1)c(/C=C/c1cc[n+](C)cc1)cn2C ?
DT40 TDP1 CPT: 4.6µM*; IL-1B inflam inh: -3; HT1080NT lethal: 0%; HT1080 IDH1KD tx: -3%; DT40 TDP1 no CPT: 4.6µM*

What do the screens show for `NC(=O)c1ncn([C@@H]2O[C@H](CNCc3cc(Cl)ccc3OCc3ccc(Cl)cc3)[C@@H](O)[C@H]2O)n1`?
DT40 TDP1 CPT: 17%; IL-1B inflam inh: 34; HT1080NT lethal: 8%; HT1080 IDH1KD tx: 8%; DT40 TDP1 no CPT: 0%

How did O=c1cc(CO)oc(C(Nc2ccccn2)c2ccc(F)cc2)c1O (centres undefined) do in these assays?
DT40 TDP1 CPT: -21%; IL-1B inflam inh: -20; HT1080NT lethal: 0%; HT1080 IDH1KD tx: 12%; DT40 TDP1 no CPT: -5%

How did CCCc1cnc2c(c1SCC(=O)Nc1c(C)cc(C)cc1C)c(=O)n(C)c(=O)n2C do in these assays?
DT40 TDP1 CPT: 4%; DT40 TDP1 no CPT: -5%

How did CCOC(=O)c1ccc(Nc2c(-c3ccc(OC)cc3)nc3nc[nH]n23)cc1 do in these assays?
DT40 TDP1 CPT: 21µM*; DT40 TDP1 no CPT: 23µM*
